# Compound activity (PubChem BioAssay)
# The list is not random: actives were taken first. Their share in the collection is about 11%.
# Pf growth 48h – inhibits P. falciparum growth in the first generation, 48 h; P. falciparum luciferase growth in erythrocytes, 48 h; Potency, µM (doses to about 28.7 µM), for inactives: at the top dose activity change, negative = inhibition, most hits filed as inhibitors; 310,000 compounds, 5.9% hits; AID 504832
#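 Here the parasites carry a stable luciferase gene and grow inside erythrocytes in Albumax-based RPMI medium with compound for one erythrocytic cycle. Activity is scored as loss of luminescent signal.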
# Pf growth 96h – inhibits malaria parasite growth, 96 h | 320,000 compounds, 6.9% hits | Potency, µM (series often up to 28.7 µM), for the others: at the top dose activity change, negative = inhibition, actives largely listed as inhibitors | P. falciparum luciferase reporter growth, 96 h | AID 504834
#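 Luminescence readout: decreased luciferase signal marks inhibited growth of reporter-expressing P. falciparum in infected red cells (2% hematocrit, 0.05% parasitemia final), exposed to compound two generations (96 h, 37 C, 5% CO2).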
# HCV inhibitor – inhibitors of hepatitis C virus infection | Huh7.5.1 HCVcc-Cre infection, luciferase reporter, 44 h | Potency, µM (highest dose often 41.8 µM), without a hit: at the highest dose activity change, negative = inhibition, actives largely listed as inhibitors | 340,000 compounds, 3.4% hits | AID 651820
#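 Reporter virus HCVcc-Cre (~0.5 moi) infects cells exposed to compound; seeding density 1,000 cells/well with 4 h settling beforehand. Luminescence, 15 sec read, taken 44 h post-infection following a 15 min RT substrate incubation.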
# AMA1-RON2 inh – AMA1-RON2 (P. falciparum) interaction inhibition. AlphaScreen AMA1-biotinylated RON2 peptide binding. Potency, µM (top dose mostly 58.2 µM), inactives show top-dose activity change, negative = inhibition, usual class: inhibitors. 360,000 compounds, 0.2% hits;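 further: 0% = vehicle wells and -100% = peptide control; nearly all actives have a fitted effect of over 45% in size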
#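 AMA1 (3D7) with his tag at 25 nM final met compounds first, then biotinylated RON2 peptide at 25 nM; detection used donor plus acceptor beads, 10 µg/mL apiece, read by AlphaScreen after 30 min at room temperature.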
# AmpC inh detg – AmpC beta-lactamase inhibition with detergent present; P00811; AmpC hydrolysis of nitrocefin, absorbance 480 nm, 0.01% Triton; Potency, µM (doses to about 114 µM), for the others: at the highest dose activity change, negative = inhibition, actives largely listed as inhibitors; 370,000 compounds, 0.041% hits;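 further: 0% = no-compound wells and -100% = no-enzyme wells; nearly all actives have a fitted effect of over 25% in size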
# Target sequence (P00811 whole entry, looked up): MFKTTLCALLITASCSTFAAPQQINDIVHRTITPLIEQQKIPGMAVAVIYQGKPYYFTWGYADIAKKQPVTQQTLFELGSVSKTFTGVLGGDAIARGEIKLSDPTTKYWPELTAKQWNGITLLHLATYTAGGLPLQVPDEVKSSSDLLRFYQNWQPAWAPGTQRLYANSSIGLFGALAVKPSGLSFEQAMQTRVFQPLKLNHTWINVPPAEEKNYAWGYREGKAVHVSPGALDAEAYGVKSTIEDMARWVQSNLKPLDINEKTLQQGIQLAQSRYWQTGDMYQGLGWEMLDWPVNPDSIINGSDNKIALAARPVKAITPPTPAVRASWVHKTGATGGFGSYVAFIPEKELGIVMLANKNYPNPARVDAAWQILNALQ
#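 AmpC (5.3 nM in the dispensed reagent) in 20 mM phosphate pH 7.0 with 0.01% (detergent screen) or 0.0001% Triton X-100 was preincubated with compounds for 15 min at room temperature. Nitrocefin was then added from an 800 uM solution, and hydrolysis was followed at 480 nm.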
# AmpC no deterg – inhibitors of E. coli AmpC beta-lactamase without detergent. P00811. AmpC nitrocefin hydrolysis, absorbance 480 nm, 0.0001% Triton. Potency, µM (top dose mostly 57.1 µM), without a hit: at the top dose activity change, negative = inhibition, usual class: inhibitors. 330,000 compounds, 0.52% hits. AID 485341;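 further: plate controls were no compound for no effect and no enzyme for full effect; nearly all actives have a fitted effect of over 20% in size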
#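 AmpC (5.3 nM in the dispensed reagent) in 20 mM phosphate pH 7.0 with 0.01% (detergent screen) or 0.0001% Triton X-100 was preincubated with compounds for 15 min at room temperature. Nitrocefin was then added from an 800 uM solution, and hydrolysis was followed at 480 nm.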
# An asterisk follows results filed as active; ? = inconclusive; . = not tested or not shown; ! = a repeat was not active; [ ] = remark or other dose. The call rests on the fitted dose curve; in most records, active means well fitted curve in the direction sought with a large enough effect; inconclusive means small, poorly fitted or top-dose-only effect, or another doubt; inactive means no such curve, though single readings can be large; an effect the other way counts as inactive or inconclusive. Unless noted, on the % scale 0 is the no-effect control and ±100 the full control effect; potency means the concentration at half of the fitted maximal effect.
SMILES,Pf growth 48h,Pf growth 96h,HCV inhibitor,AMA1-RON2 inh,AmpC inh detg,AmpC no deterg
Cc1c(C(=O)N2CCN(c3ccccc3)CC2)sc2ncnc(N3CCN(c4ccccn4)CC3)c12,?,30%,?,17%,-1%,-19%
CCOc1ccc(-c2nc(N)ncc2-c2ccccc2)c(O)c1,?,?,10µM*,-10%,0%,-22%
Cn1c(=O)n(Cc2ccc(F)cc2)c(=O)c2c1nc1n2CCCN1Cc1ccccc1,2.1µM*,1.3µM*,?,0%,1%,3%
Cc1ccc(C)c(OCCCNC2CCCC2)c1C,12µM*,?,-6%,5%,9%,-1%
C=CCOC1=CS(=O)(=O)N(Cc2ccc(Br)cc2)c2ccc(Br)cc21,.,.,20µM*,-11%,.,-26%
COc1ccccc1N1CCN(C(=O)C(=O)c2cn(CC(=O)N3CCCC3)c3ccccc23)CC1,?,9.3µM*,-4%,-8%,0%,227%
O=C(Nc1ccc(C(=O)N2CCN(c3ccncc3)CC2)cc1)c1ccc(Br)o1,.,.,.,2%,.,.
Oc1ccc(Br)cc1-c1cc(-c2ccccc2F)[nH]n1,9.3µM*,5%[5.75 µM],?,22%,7%,-29%
CCOc1ccc(S(=O)(=O)N(CC)CC(=O)NCc2ccncc2)cc1,-12%,-25%,7%,-8%,11%,-3%
CCN1C(=O)[C@@H]2[C@@H](c3ccc(-c4ccc(C(C)=O)cc4)cc3)N3CCCC[C@@]3(C(=O)OC)[C@@H]2C1=O,10µM*,12µM*,?,-12%,-8%,72%
CCOC(=O)C1(CCCc2ccccc2)CCN(C(=O)C2CCCN(C(N)=O)C2)CC1 (centres undefined),?,13µM*,7%,4%,9%,187%
CCOc1ccc(-c2nc(-c3ccc(OC)cc3)no2)cc1OCC,8%,?,7.9µM*,1%,-9%,-8%
CC1=C(C(=O)OC2CCCCC2)C(c2ccc(C)o2)C2=C(CCCC2=O)N1 (centres undefined),.,?,-18%,1%,?,47%
COc1ccc(-c2c(-c3ccc(OCC(=O)NN)cc3O)n[nH]c2C)cc1OC,?,?,-8%,59%,1%,-16%
O=C(CCOc1ccccc1)N(Cc1cccnc1)c1nc2c(Cl)cccc2s1,.,.,.,.,0%,.
Cc1ccc(C(=O)N2CCN(c3cccc(Cl)c3)CC2)cc1-n1c(C)nc2cccnc21,.,.,.,.,18%,.
O=c1cc(-c2ccccc2)n2c(SCc3ccccc3Cl)nnc2[nH]1,.,.,.,.,-1%,.
O=C(NC(Cc1ccccc1)C(=O)N1CCC2(CC1)OCCO2)C1CCCCC1 (centres undefined),-3%,.,5%,-19%,-6%,19%
COc1ccc(-c2cn(Cc3ccc4c(c3)C(=O)c3ccccc3C4=O)nn2)cc1,?,9%,8%,-1%,-8%,-28%
CCn1ccnc1CNC(=O)c1ccc(OC2CCN(C(=O)COC)CC2)cc1,14%,5.2µM*,4%,37%,?,-2%
Cc1cccc(NC(=O)CSc2nnc(CNC(=O)c3c(F)cccc3Cl)o2)c1C,.,.,.,.,9%,.
Cc1cc(C)n(C(=O)c2ccc(NC(=O)C3COc4ccccc4O3)cc2)n1 (centres undefined),30%,8.3µM*,3%,-4%,-10%,.
CN1CCN(C2Cc3ccccc3Sc3cc(C(F)(F)F)ccc32)CC1 (centres undefined),.,.,11µM*,-10%,.,.
COc1ccc(OC)c(C2=NOC(C(=O)Nc3ccc4c(c3)OCCO4)C2)c1 (centres undefined),-22%,-24%,-8%,-12%,1%,-18%
Cc1ccc(CN2C(=O)C(Cc3ccccc3)Nc3ncnc(N4CCN(c5ccccc5)CC4)c32)cc1 (centres undefined),1.9µM*,4.7µM*,?,-1%,-2%,-7%
SMILES,Pf growth 48h,Pf growth 96h,HCV inhibitor,AMA1-RON2 inh,AmpC inh detg,AmpC no deterg
CC(=O)Nc1ccc(C(=O)CSc2nc3ccccc3n2CC(=O)N2CCCC2)cc1,.,3.7µM*,4%,-6%,?,-12%
CCOC(=O)C1=C(C)NC(C)=C(C(=O)OCC)C1/C=C/c1ccccc1OC,9.3µM*,?,?,-11%,-6%,22%
O=C(CN1C(=O)C(=O)c2ccccc21)NCCc1ccccc1,32%,?,-5%,-5%,-6%,-26%
COc1cc(NC(=O)Cc2ccc(OC)c(S(=O)(=O)N3CCOCC3)c2)c(OC)cc1Cl,?,15µM*,?,62%,-2%,91%
COc1ccc(S(=O)(=O)N2CCN(C(=O)CCOc3ccccc3)CC2)cc1OC,?,-17%,-7%,19%,-1%,22%
COc1ccc(NC(=O)C(C)n2nnc3sc(-c4ccccc4)cc3c2=O)cc1Cl (centres undefined),.,.,.,.,18%,.
COc1cc(OC)c(NC(=O)c2nnn(Cc3ccc(C)cc3)c2N)cc1Cl,.,.,.,.,1%,.
O=C(c1cccs1)N1CCN(c2nc3c(F)cc(F)cc3s2)CC1,-7%,?,-20%,12%,-2%,-19%
Cc1nnc(SCC(=O)Nc2cccc(S(=O)(=O)N(C)c3ccccc3)c2)s1,-8%,?,7.1µM*,9%,2%,-7%
CC1=C(C(=O)N2CCCC(C(=O)c3cccc(C(F)(F)F)c3)C2)OCCO1 (centres undefined),?,13µM*,-26%,9%,1%,65%
CN(C)CCCNC(=S)Nc1ccc(Oc2ccccc2)cc1,23%,?,?,-11%,2%,1%
CCOc1ccc(CN(C(=O)c2cc3ccccc3oc2=O)C2CC2)cc1,12µM*,-9%,6%,-6%,-13%,-5%
COc1cc(C(=O)CC2(O)C(=O)N(Cc3ccccc3Cl)c3ccccc32)cc(OC)c1OC (centres undefined),.,.,.,.,3%,.
COc1ccc(Cl)cc1NC(=O)CSc1nnc2[nH]c(=O)cc(-c3ccccc3)n12,.,.,.,.,-6%,.
CCOC(=O)c1sc2c(c1C)C(c1cccs1)C1=C(CCCC1=O)N2 (centres undefined),?,12µM*,?,15%,-8%,-47%
CC(C)Cn1nc(C(=O)Nc2cccc(C(=O)NC3CC3)c2)c2ccccc2c1=O,?,?,?,-2%,3%,-5%
CCOc1cc(/C=C2\CN(C)C/C(=C\c3ccc(O)c(OCC)c3)C2=O)ccc1O,2%[0.00184 µM],?,22µM*,-3%,2%,28%
CCCN(CCC)c1nc(N)c(C#N)c(CC#N)c1C#N,.,13µM*,?,-1%,-6%,-23%
O=C(Nc1cc(-c2nc3cc(Cl)ccc3o2)ccc1Cl)c1cccc2ccccc12,.,.,.,.,-3%,.
CN(Cc1ccccc1)C(=O)CCS(=O)(=O)c1ccc2c(c1)oc(=O)n2C,-19%,13µM*,21%,-8%,0%,-3%
